Data published in PubChem BioAssay AID1159580 (chemical genetic matrix, 2015).
“And” between values parts separate entries of the source, which are not always exact repeats. Equal entries are not always repeated. In all, about 5,500 compounds went through this assay and about 2,000 (36%) were called active. About 18% were inconclusive and are not listed. No stated cut-off is given here; in the data, active means normalized growth mostly below about 0.91 (no sharp cut-off); inconclusive means no clear call, values can overlap the other calls; inactive means mostly above about 0.92. This is one part of the list.

Experiment: chemical genetic growth profiling, strain panel (AID 1159580);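 further: tested at 20 µM; growth read once vehicle control cultures reached saturation at 30 °C; 1 = growth at the plate median or of vehicle wells; lower values mean less growth of the strain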
Settings: S. cerevisiae deletion strains, growth OD
[1] = locus YAL013W, strain DEP1, hits give low values
[2] = locus YDR150W, strain NUM1, hits give low values
[3] = locus YJR075W, strain HOC1, hits give low values
[4] = locus YNL153C, strain GIM3, hits give low values

Measured: normalized growth

CN1CC(CNC(=O)OCc2ccccc2)CC2c3cccc4c3c(cn4C)CC21 (stereo unspecified)
inactive: [1] 1.01 | locus YBR021W, strain FUR4, hits give low values 1.02 | locus YBR229C, strain ROT2, hits give low values 1 | locus YCL029C, strain bik1, hits give low values 0.977 | locus YDL035C, strain GPR1, hits give low values 1.04 | locus YDL074C, strain BRE1, hits give low values 0.999 | locus YDL101C, strain DUN1, hits give low values 0.978 | locus YDL185W, strain tfp1, hits give low values 0.97 | locus YDL192W, strain arf1, hits give low values 0.993 | locus YDR101C, strain arx1, hits give low values 0.995 | [2] 0.994 | locus YDR162C, strain NBP2, hits give low values 1.02 | locus YDR318W, strain mcm21, hits give low values 0.985 | locus YDR388W, hits give low values 0.987 | locus YDR502C, strain sam2, hits give low values 0.941 | locus YEL061C, strain CIN8, hits give low values 0.992 | locus YER110C, hits give low values 0.972 | locus YER155C, strain BEM2, hits give low values 0.991 | locus YER167W, strain BCK2, hits give low values 1 | locus YGL078C, strain dbp3, hits give low values 0.995 | locus YGL086W, strain mad1, hits give low values 0.982 | locus YGL248W, strain PDE1, hits give low values 0.989 | locus YGR078C, strain PAC10, hits give low values 0.995 | locus YGR135W, strain pre9, hits give low values 0.984 | locus YGR252W, strain gcn5, hits give low values 1.04 | locus YHR030C, strain SLT2, hits give low values 0.998 and 0.982 | locus YHR079C, strain IRE1 (second series), hits give low values 0.965 | locus YHR079C, strain IRE1, hits give low values 0.972 | locus YHR094C, strain hxt1, hits give low values 0.988 | locus YHR129C, strain ARP1, hits give low values 0.999 | locus YHR200W, strain rpn10, hits give low values 0.985 | locus YIL066C, strain RNR3, hits give low values 1.01 | locus YIL073C, strain SPO22, hits give low values 0.911 | locus YIL125W, strain kgd1, hits give low values 1 | locus YIR030C, strain dcg1, hits give low values 0.986 | locus YJL095W, strain BCK1, hits give low values 0.957 and 0.968 | locus YJL134W, strain LCB3, hits give low values 0.995 | locus YJL168C, strain set2, hits give low values 1 | locus YJL187C, strain SWE1 (second series), hits give low values 0.973 | locus YJR043C, strain POL32, hits give low values 1.07 | locus YJR066W, strain TOR1, hits give low values 0.877 | [3] 0.981 | locus YKL009W, strain mrt4, hits give low values 0.979 | locus YKL068W, hits give low values 0.983 | locus YKL085W, strain MDH1 (second series), hits give low values 0.975 | locus YKL085W, strain MDH1, hits give low values 0.975 | locus YKR001C, strain vps1, hits give low values 0.996 | locus YLR039C, strain RIC1, hits give low values 0.988 | locus YLR058C, strain SHM2, hits give low values 0.988 | locus YLR102C, strain apc9, hits give low values 0.986 | locus YLR113W, strain HOG1, hits give low values 1.03 | locus YLR262C, strain YPT6, hits give low values 0.998 | locus YLR268W, strain sec22, hits give low values 0.986 | locus YLR330W, strain CHS5, hits give low values 0.993 | locus YLR342W, strain FKS1 (second series), hits give low values 1.07 | locus YLR371W, strain rom2, hits give low values 0.992 | locus YLR418C, strain cdc73, hits give low values 1.01 | locus YML016C, strain PPZ1, hits give low values 0.999 | locus YML032C, strain rad52, hits give low values 0.998 | locus YML124C, strain tub3, hits give low values 1 | locus YMR078C, strain ctf18, hits give low values 0.983 | locus YMR223W, strain ubp8, hits give low values 0.979 | locus YMR263W, strain SAP30, hits give low values 0.979 | locus YMR307W, strain GAS1, hits give low values 1.16 | locus YNL067W, strain RPL9B, hits give low values 0.96 | [4] 0.981 | locus YNL183C, strain NPR1, hits give low values 0.879 | locus YNL233W, strain BNI4, hits give low values 0.986 | locus YNL250W, strain rad50, hits give low values 0.971 | locus YNL271C, strain bni1, hits give low values 0.992 | locus YNL298W, strain CLA4, hits give low values 0.99 | locus YNL307C, strain MCK1, hits give low values 0.985 | locus YNR052C, strain pop2, hits give low values 0.975 | locus YOL012C, strain htz1 0.968 | locus YOL147C, strain pex11, hits give low values 0.989 | locus YOR061W, strain CKA2, hits give low values 0.994 | locus YOR069W, strain VPS5, hits give low values 0.997 | locus YOR136W, strain idh2, hits give low values 0.98 | locus YOR144C, strain elg1, hits give low values 1.01 | locus YOR184W, strain ser1, hits give low values 1 | locus YOR231W, strain MKK1, hits give low values 0.991 | locus YOR316C, strain cot1, hits give low values 0.979 | locus YPL256C, strain CLN2, hits give low values 0.986 | locus YPR119W, strain clb2, hits give low values 0.981 | locus YPR141C, strain kar3, hits give low values 0.988 | locus YPR163C, strain tif3, hits give low values 1 | locus YPR167C, strain met16, hits give low values 0.991 | strain wtn01, hits give low values 1.01

CN1C[C@H](CNC(=O)OCc2ccccc2)C[C@@H]2c3cccc4c3c(cn4C)C[C@H]21
inactive: [1] 0.987 | locus YAL040C, strain CLN3, hits give low values 0.985 | locus YCL061C, strain MRC1 (second series), hits give low values 0.998 | [2] 0.994 | locus YDR363W, strain ESC2, hits give low values 1.01 | locus YER002W, strain NOP16, hits give low values 1.04 | [3] 0.969 | [4] 0.904 | locus YNL175C, strain NOP13, hits give low values 1.01 | locus YNL197C, strain WHI3, hits give low values 0.994 | locus YNL224C, strain SQS1, hits give low values 1.04 | locus YOR083W, strain WHI5 (second series), hits give low values 0.969 | locus YPL055C, strain LGE1, hits give low values 1.02
